{
  "source": "PubChem BioAssay (NCATS)",
  "key": {"[1]": {"test_system": "Zika virus NS2B-NS3 protease (linked construct)", "assay": "Primary screen NINDS Rhodamine qHTS for Zika virus inhibitors (AID 1347160); note: nearly all actives have a fitted effect of over 55% in size; note: potency is the fitted concentration of half-maximal effect", "in_short": "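Aprotinin served as in-plate control. Conditions: 25 nM linked NS2B-NS3, pH 8.0 Tris buffer, titrated compounds, 15 min preincubation and 15 min reaction with 1.5 microM Rhod110 substrate at room temperature.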"}, "[2]": {"assay": "UWB1.289-WTBRCA1 Cancer Cell Toxicity qHTS against the NCATS CANVASS Library (AID 1347354); note: potency is the fitted concentration of half-maximal effect", "in_short": "(§1)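 1000 cells/well, 4 h pre-incubation 37 °C/5% CO2; 11-pnt titration; 72 h; CellTiter-Glo 15 min RT, luminescence.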"}, "[3]": {"assay": "SDT Cancer Cell Toxicity qHTS against the NCATS CANVASS Library (AID 1347365)", "in_short": "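Luminescent ATP read-out (CellTiterGlo) after 72 hr compound exposure of dog glioma SDT cells, 500 per well. Eleven-point titrations; bortezomib titration run alongside as control.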"}, "[4]": {"assay": "qHTS for Antimalaria activity screened against the NCATS CANVASS Library (AID 1347380)", "in_short": "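SYBR Green fluorescence (ex 485, em 535 nm) read after saponin/Triton lysis and 18 h further incubation; Dd2 asexual blood-stage parasites, 72 h compound exposure, 11-pt concentration series, 2.5% hematocrit, 0.3% parasitemia.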"}, "[5]": {"assay": "Vero-766 cells viability qHTS against the NCATS CANVASS Library: Counterscreen for Zika virus inhibition assay (AID 1347394)", "in_short": "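Counterscreen for toxicity: Vero 766 cells exposed 72 h to an 11-point compound series, viability by CellTiter-Glo.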"}, "[6]": {"assay": "qHTS for inhibitors of Wild type Zika virus screened against the NCATS CANVASS Library (AID 1347396)", "in_short": "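Vero 766 cells, 1000/well, o/n attach; cpds pin-transferred (11-pt qHTS); WT Zika added; 72 h, 37C, 5% CO2; CellTiter Glo lumi. Uninfected + vehicle = 100% inhibition.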"}, "[7]": {"assay": "J3T Cancer Cell Toxicity qHTS against the NCATS CANVASS Library (AID 1347371)", "in_short": "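Dog glioma J3T, 500 cells/well; cpd 11-pt qHTS; 72 hr, 37C/5% CO2; CellTiterGlo ATP luminescence readout.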"}, "[8]": {"assay": "qHTS for Inflammasome Signaling Inhibitors: IL-1-beta AlphaLISA screen against the NCATS CANVASS Library (AID 1347379)", "in_short": "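THP-1, 1 hr compound pre-incubation, then LPS 250 ng/mL + ATP 1.25 mM (final); 16 hr total with compound; IL-1B AlphaLISA, ex 680/em 615 nm; 11-point qHTS, up to 57.5 uM final.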"}, "[9]": {"assay": "COV-362 Cancer Cell Toxicity qHTS against the NCATS CANVASS Library (AID 1347352)", "in_short": "as §1"}, "[10]": {"assay": "Confirmation and Secondary Assay for Modulators of Hemoglobin Beta Chain Splicing at IVS2 654 locus (AID 910)", "in_short": "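Readout: per-well total peak green fluorescence (488 nm ex, 500–520 nm em) from objects 5–250 µm, reflecting correct splicing of an EGFP-654 reporter. Compounds were applied for 2 days at 37 °C to overnight-plated HeLa EGFP-654 cells; controls were DMSO and 500 nM IVS2-654 PNA.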"}, "[11]": {"assay": "Confirmation and Secondary Assay for Modulators of Hemoglobin Beta Chain Splicing at IVS2 705 locus (AID 930)", "in_short": "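Read-out: total peak GFP fluorescence per well (488 nm excitation, 500-520 nm emission) by laser-scanning cytometry. Cells: HeLa EGFP-705 splicing reporter, 2 days compound exposure in Optimem/2% FCS.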"}, "[12]": {"assay": "qHTS Assay for Lipid Storage Modulators (AID 1519; calls by dose curve)", "details": "Drosophila S3 cells, BODIPY lipid droplet/cell ratio, laser cytometry, cells loaded with oleic acid", "in_short": "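Cells seeded at 5,000 per well were treated with compounds over a concentration series and loaded with oleic acid (400 uM, as added). Lipid droplet fluorescence (488 nm excitation, 500-530 nm channel) was read by laser-scanning cytometry and normalized to 20 uM Triacsin C.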"}, "[13]": {"test_system": "Zika virus NS2B-NS3 protease (linked construct)", "assay": "384 well plate NINDS Rhodamine confirmatory qHTS for Zika virus inhibitors (AID 1347164)", "in_short": "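Cleavage of Ac-LKRR-Rhodamine 110 (10 microM final) by linked protease (final 5, 30 or 60 nM) was followed as fluorescence at 485/538 nm after 25 min, room temperature, dark. Compounds preincubated ~15 min.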"}, "[14]": {"assay": "Confirmatory screen NINDS Rhodamine qHTS for Zika virus inhibitors (AID 1347161)", "in_short": "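qHTS dose-response: 25 nM linked protease, pH 8.0 Tris/Tween buffer, cpd titration, 15 min RT preinc, 1.5 microM Rhod110 peptide, 15 min reaction (~15% conversion), Ex480/Em540; 4-parameter Hill fit.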"}, "[15]": {"assay": "NCATS anti-infectives library activity on HEK293 viability as a counter-qHTS vs the C. elegans viability qHTS (AID 1745854)", "in_short": "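CellTiter-Glo luminescence, read on a CCD imager, scored viability of HEK293 cells after 24 hr compound exposure at 37C. Library tested in several concentrations, 1:5 steps, up to 41.7 uM; digitonin served as control.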"}, "[16]": {"biological_target": "Glutathione peroxidase 1 (Homo sapiens) (UniProt P07203)", "sequence (P07203 whole entry, looked up)": "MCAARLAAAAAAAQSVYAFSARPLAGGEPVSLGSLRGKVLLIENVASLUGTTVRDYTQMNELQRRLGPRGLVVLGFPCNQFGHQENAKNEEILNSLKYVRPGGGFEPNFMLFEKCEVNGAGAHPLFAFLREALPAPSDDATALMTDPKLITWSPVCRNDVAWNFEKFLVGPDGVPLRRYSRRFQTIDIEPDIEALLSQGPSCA", "assay": "Primary qHTS Assay for Inhibitors of Recombinant Selenoprotein Glutathione Peroxidase 1 (GPX1) (AID 1845191)", "in_short": "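NADPH consumption tracked by fluorescence at 340/450 nm between t=0 and t=15 min, room temperature. Final mix: 10 nM GPX1, 100 nM glutathione reductase, 1 mM GSH, 0.5 mM NADPH, 0.5 mM cumene hydroperoxide, 0.01% BSA; 30 min compound–enzyme preincubation.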"}, "[17]": {"assay": "qHTS drug screen for cell cycle checkpoint inhibitors in PARPi-resistant BRCA-mutant ovarian cancer cell lines. (AID 1963452; calls by dose curve)", "details": "PEO1/OlaR viability, CellTiter-Glo luminescence, 96 h, stronger effect = lower value", "in_short": "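PEO1, PEO4 and PEO1/OlaR ovarian cancer cells, 600 per well, exposed 96 h at 37C to a dilution series. Viability read by CellTiter-Glo luminescence, normalized to DMSO and empty wells; activity summarized as Z-AUC.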"}},
  "note": "Inconclusive results are not listed. Where a call stands in place of a potency, no number is given. Active and inactive are the calls of the source. Unless noted, calls come from the whole dose curve; as a rule, active = well fitted curve in the direction sought with a large enough effect; inconclusive = small, poorly fitted or top-dose-only effect, or another doubt; inactive = no such curve, though single readings can be large; an effect the other way counts as inactive or inconclusive.",
  "data": [
    {"molecule": "C/C1=C/[C@@H](C)[C@H](O)[C@@H](O)/C=C/CC/C=C/C(=O)O[C@@H]1[C@H](C)C(=O)/C=C/CC1CC(=O)NC(=O)C1", "values": [
      {"measurement": "Potency", "setting": "[1]", "result": "inactive"},
      {"measurement": "Potency", "setting": "[2]", "result": "inactive"},
      {"measurement": "Potency", "setting": "[3]", "result": "18.7 µM (active)"},
      {"measurement": "Potency", "setting": "[4]", "result": "inactive"},
      {"measurement": "Potency", "setting": "[5]", "result": "inactive"},
      {"measurement": "outcome", "setting": "[6]", "result": "inactive"}
    ]},
    {"molecule": "C/C=C1/CN2C3CC1C1C=CC(=O)N4c5ccccc5[C@@]3(C[C@@H]2C2=C[C@H]3C5CC6N(CC[C@@]67c6ccccc6N(C2=O)[C@@H]37)C/C5=C/C)[C@H]14", "note": "(stereo partly drawn)", "values": [
      {"measurement": "Potency", "setting": "[1]", "result": "15.6 µM (active)"},
      {"measurement": "Potency", "setting": "[2]", "result": "16.7 µM (active)"},
      {"measurement": "Potency", "setting": "[7]", "result": "20.9 µM (active)"},
      {"measurement": "Potency", "setting": "[8]", "result": "12.2 µM (active)"},
      {"measurement": "Potency", "setting": "[4]", "result": "1.06 µM (active)"}
    ]},
    {"molecule": "C/C=C/C(=O)C1(O)CC2CC(C(=O)O)CC(C)C2C1C1=C2C(=O)NC(=O)C2=C(CCCCC)C(C)O1", "note": "(stereo not drawn)", "values": [
      {"measurement": "Potency", "setting": "[1]", "result": "49.3 µM (active)"},
      {"measurement": "Potency", "setting": "[3]", "result": "16.6 µM (active)"},
      {"measurement": "Potency", "setting": "[7]", "result": "20.9 µM (active)"},
      {"measurement": "Potency", "setting": "[8]", "result": "19.3 µM (active)"},
      {"measurement": "Potency", "setting": "[4]", "result": "inactive"},
      {"measurement": "Potency", "setting": "[5]", "result": "inactive"}
    ]},
    {"molecule": "CO[C@H]1/C=C/CCCCC(=O)O[C@@H](/C(C)=C/[C@H](C)C(=O)C[C@H](O)CC2CC(=O)NC(=O)C2)[C@@H](C)C1", "values": [
      {"measurement": "Potency", "setting": "[1]", "result": "49.3 µM (active)"},
      {"measurement": "Potency", "setting": "[4]", "result": "9.41 µM (active)"},
      {"measurement": "Potency", "setting": "[5]", "result": "inactive"}
    ]},
    {"molecule": "CC(=O)c1c(C)cc2c(c1O)C(=O)c1c(O)cc(O)cc1C2=O", "values": [
      {"measurement": "Potency", "setting": "[9]", "result": "inactive"},
      {"measurement": "Potency", "setting": "[2]", "result": "inactive"},
      {"measurement": "Potency", "setting": "[8]", "result": "inactive"},
      {"measurement": "Potency", "setting": "[4]", "result": "inactive"},
      {"measurement": "Potency", "setting": "[5]", "result": "inactive"},
      {"measurement": "outcome", "setting": "[6]", "result": "inactive"}
    ]},
    {"molecule": "COC1C(C)OC(OCC23C[C@@H]4[C@H](C)CC[C@H]4C4(C=O)CC2C=C(C(C)C)C34C(=O)O)[C@@H](O)[C@H]1O", "note": "(stereo partly drawn)", "values": [
      {"measurement": "Potency", "setting": "[9]", "result": "inactive"},
      {"measurement": "Potency", "setting": "[2]", "result": "inactive"},
      {"measurement": "Potency", "setting": "[3]", "result": "inactive"},
      {"measurement": "Potency", "setting": "[7]", "result": "inactive"},
      {"measurement": "Potency", "setting": "[8]", "result": "inactive"},
      {"measurement": "Potency", "setting": "[4]", "result": "inactive"},
      {"measurement": "Potency", "setting": "[5]", "result": "inactive"},
      {"measurement": "outcome", "setting": "[6]", "result": "inactive"}
    ]},
    {"molecule": "CC1COC2=C1C(=O)C(=O)c1c2ccc2c1CCCC2(C)C", "note": "(stereo not drawn)", "values": [
      {"measurement": "outcome", "setting": "[10]", "result": "inactive"},
      {"measurement": "outcome", "setting": "[11]", "result": "inactive"},
      {"measurement": "activity change, negative = inhibition", "setting": "[12]; at 57.5 µM (top of the series)", "result": "2.92% (inactive)"},
      {"measurement": "max response", "setting": "[12]; measured here: cell count channel max response", "result": -7.49, "unit": "%"},
      {"measurement": "max response", "setting": "[12]; measured here: lipid channel max response", "result": -5.49, "unit": "%"},
      {"measurement": "Potency", "setting": "[13]", "result": "79.4 µM (active)"}
    ]},
    {"molecule": "CN(C)c1cc(NC(=O)CNC(C)(C)C)c(O)c2c1C[C@H]1C[C@H]3[C@H](N(C)C)C(=O)C(C(N)=O)=C(O)[C@]3(O)C(=O)C1=C2O", "values": [
      {"measurement": "Potency", "setting": "[14]", "result": "1.97 µM (active)"},
      {"measurement": "Potency", "setting": "[15]", "result": "inactive"},
      {"measurement": "Potency", "setting": "[16]", "result": "inactive"},
      {"measurement": "Z-AUC", "setting": "[17]", "result": "1.31 (inactive)"},
      {"measurement": "Z-AUC", "setting": "[17]; measured here: PEO1 parental Z-AUC", "result": 1.13},
      {"measurement": "Z-AUC", "setting": "[17]; measured here: PEO4 Z-AUC", "result": 1.05}
    ]},
    {"molecule": "C=C[C@](Cl)(CBr)CCC=C(C)C", "values": [
      {"measurement": "Potency", "setting": "[1]", "result": "inactive"},
      {"measurement": "Potency", "setting": "[9]", "result": "inactive"},
      {"measurement": "Potency", "setting": "[2]", "result": "inactive"},
      {"measurement": "Potency", "setting": "[3]", "result": "inactive"},
      {"measurement": "Potency", "setting": "[7]", "result": "inactive"},
      {"measurement": "Potency", "setting": "[4]", "result": "inactive"},
      {"measurement": "outcome", "setting": "[6]", "result": "inactive"}
    ]}
  ]
}
